Reference: PubChem BioAssay (NCI)
“And” between values parts separate entries of the source, which are not always exact repeats. Identical values can stand only once. Compounds without any hit were thinned out: in the full panel of roughly 83,000, 20% have a hit.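 Compound tested at a single concentration for 48 hours in 96-well plates; a percent growth value below 10 was scored as active.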 The source made the active and inactive calls.

system: CCRF-CEM leukemia; test: NCI-60 one-dose screen, 48 h (100 = growth as untreated, 0 = no growth, -100 = all killed); details: 10 µM
Experimental: Growth inhibition of the CCRF-CEM human tumor cell line is measured as a screen for anti-cancer activity. Cells are grown in 96 well plates and exposed to the test compound for 48 hours. Compounds are tested at a single concentration, which is 10^-5 M for most compounds. The reported endpoint is percent growth (GI% or GIPRCNT), where numbers from 0 - 100% represent growth inhibition, and numbers from -100% - 0 represent cell death. For example, a value of 40 represents 60% growth inhibition. A value of 0 means no net growth occurred over the course of the experiment. A value of -40 indicates 40% of cells at the beginning of the experiment died by the end of the experiment. A value of -100 means all cells are dead at the end of the experiment.
NCI-60 Human Tumor Cell Lines Screen was performed using the standard one-dose NCI protocol, which is described in more detail at https://dtp.cancer.gov/discovery_development/nci-60/default.htm.
Compounds with GIPRCNT values below 10 were considered active. Activity score was based on GIPRCNT using the following formula: […]
Score is 0 for GIPRCNT values of 100 or above, 50 for GIPRCNT values of 0, and 100 for GIPRCNT values of -100.

| Structure (SMILES) | growth |
| --- | --- |
| S=c1nc[nH]c2nc[nH]c12 | 13% (inactive) |

same assay, conditions: 10 µM unless noted

| Structure (SMILES) | growth |
| --- | --- |
| N#Cc1c[nH]n2ccnc12 | 109% (inactive) |
| O=C(N=C1C(=O)C2(CCCCC2)C2(N=C(c3ccccc3)OC2=O)C12CCCCC2)c1ccccc1 (stereo not given) | 37.4% (inactive) |
| O=C(NC(CSSCC(NC(=O)OCc1ccccc1)C(=O)O)C(=O)O)OCc1ccccc1 (stereo not given) | 87.3% (inactive) |
| CN(C)CC(CN(C)C)C(O)c1ccccc1 (stereo not given) | 104% (inactive) |
| O=C1C=CC(n2cc(F)c(=O)[nH]c2=O)O1 (stereo not given) | 50.4% (inactive) |
| CCCCCCCCCCCCCCCCC(=O)O | 91.5% (inactive) |
| COC(=O)C(Cc1cn(C(C)=O)c2ccccc12)P(=O)(OC)OC (stereo not given) | 110% (inactive) |
| CC(=O)Nc1ccc2oc(=O)ccc2c1 | 109% (inactive) |
| CCCC(=O)Oc1ccc2ccccc2c1 | 90.2% (inactive) |
| CC1(C)OC(=O)C(=Cc2ccc(C#N)cc2)C(=O)O1 | 102% (inactive) and 97.1% (inactive) |
| O=C(O)C(Cc1ccc(OS(=O)(=O)Cc2ccccc2)cc1)NS(=O)(=O)Cc1ccccc1 (stereo not given) | 115% (inactive) and 112% (inactive) |
| C(#CCN1CCOCC1)CCCN1CCOCC1 | 107% (inactive) |
| O=[N+]([O-])c1ccc(NC(c2ccccc2)c2ccc3cccnc3c2O)cc1 (stereo not given) | 10.2% (inactive) |
| COc1ccc(C(=O)C(O)c2ccc(OC)cc2)cc1 (stereo not given) | 108% (inactive) and 105% (inactive) |
| CCN(CC)Cc1cc2[nH]c3c4ccc(Cl)cc4ncc3c2cc1OC | -21.5% (active) and 61% (inactive) |
| COc1ccc(CCn2cnn3c(=O)c4ccccc4nc3c2=O)cc1OC | 97.6% (inactive) |
| CCCC(=O)OCC(COC(=O)CCC)OC(=O)CCC | 95.4% (inactive) |
| CC(C)(C)OC(=O)CC1(O)CCCCC1 | 106% (inactive) |
| N=C(N)N1CCc2ccccc2C1 | 91.9% (inactive) |

| Structure (SMILES) | growth |
| --- | --- |
| OCCCc1ccccc1 | 108% (inactive) |
| CCCC(=O)Oc1ccc(CC)cc1 | 107% (inactive) |
| CCN(C)c1ccccc1 | 103% (inactive) |
| COC(=O)c1ccccc1Cl | 100% (inactive) |
| O=C(O)Cc1cc(=O)[nH]n(-c2ccccc2)c1=O | 112% (inactive) |
| O=c1[nH]c(=O)n(C2OC(CO)C(O)C2O)cc1I (stereo not given) | 95.5% (inactive) |
| CCOC(=N)c1ccc(C(=N)OCC)cc1 | 107% (inactive) |
| CC1NC(C)c2ccc3ccccc3c2O1 (stereo not given) | 97.9% (inactive) |
| C/C(=C\c1ccccc1)C(O)C(=O)c1nc2ccc([N+](=O)[O-])cc2[nH]c1=O (stereo not given) | 74.8% (inactive) |
| CS(=O)(=O)OCC1NC(=O)C(COS(C)(=O)=O)NC1=O (stereo not given) | 82.4% (inactive) and 74.2% (inactive) |
| CC1CCC(=O)N1c1ccc(N)cc1 (stereo not given) | 107% (inactive) |
| C#CCOC(=O)C(N)CS (stereo not given) | 107% (inactive) |
| COc1cc([C@@H]2c3cc4c(cc3[C@H](O)[C@H]3COC(=O)[C@@H]23)OCO4)cc(OC)c1OC | 17.4% (inactive) and 0.767% (active) |
| O=C(/C=C/C=C/c1ccc2c(c1)OCO2)N1CCCCC1 | 109% (inactive) and 107% (inactive) |
| CCn1c2ccc(N(C)C)cc2c2cc(N(C)C)ccc21 | 85.5% (inactive) |
| Cc1c(O)nc(N)[nH]c1=O | 90.1% (inactive) |
| Nc1ccccc1SC(CC(=O)c1ccccc1)c1cccc([N+](=O)[O-])c1 (stereo not given) | 53.3% (inactive) and 34.9% (inactive) |
| O=C1C2=C(Nc3cc(Cl)ccc3N2)OC1c1c[nH]c2ccc(COc3ccccc3)cc12 (stereo not given) | 64.1% (inactive) |
| O=C1CCC(=O)N1CC1CC2CCC1C2 (stereo not given) | 95.1% (inactive) and 104% (inactive) |

same assay, conditions: 50 µM

| Structure (SMILES) | growth |
| --- | --- |
| S=c1nc[nH]c2nc[nH]c12 | 16.8% (inactive) |
